DT40 TDP1 CPT: DT40-hTDP1 cell growth loss with CPT; chicken DT40 Tdp1-/-;hTDP1 cells + 20 nM CPT, ATP luminescence, 48 h; Potency, µM (doses to about 46.2 µM), inactives show top-dose activity change, negative = growth inhibition, actives largely listed as inhibitors; 420,000 tested, 12% active; AID 686979; also: % is scaled to controls: 0 for no effect and ±100 for the full control effect; nearly all actives have a fitted effect of over 55% in size
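Chicken DT40 Tdp1-/- cells stably complemented with human TDP1 were seeded at 400 cells/well in medium containing 20 nM camptothecin, exposed to pin-transferred compounds, and grown at 37 °C for at least 48 hr. Viability was read as ATP luminescence.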
ATXN viability: viability counter-screen for ATXN expression inhibitors. S2 cells (HEK-293 line with an ATXN2-luciferase reporter) viability, CellTiter-Fluor protease fluorescence, 24 h. Potency, µM (series often up to 56.7 µM), hits mostly cytotoxic. 400,000 tested, 0.49% active; also: nearly all actives have a fitted effect of over 40% in size
DT40 TDP1 no CPT: qHTS for Inhibitors of human tyrosyl-DNA phosphodiesterase 1 (TDP1): qHTS in cells in absence of CPT. 420,000 tested, 15% active. DT40 Tdp1-/- hTDP1 cells, no CPT, ATP luminescence, 48 h. Potency, µM (titrated, usually from 46.2 µM), for the others: at the highest dose activity change, negative = growth inhibition, most hits filed as inhibitors; also: % is scaled to controls: 0 for no effect and ±100 for the full control effect; nearly all actives have a fitted effect of over 55% in size
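Cells were dispensed at 400 per well, compounds added by pin tool, plates incubated ≥48 hr at 37 °C, then CellTiter-Glo added for 30 min at room temperature before luminescence reading. Line: DT40 Tdp1-/- complemented with hTDP1; camptothecin omitted.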
HepG2 tox-1: kills HepG2 cells in TGF-b inhibitor counter-screen | AID 588856 | 410,000 tested, 0.76% active | HepG2 CAGA-GFP viability, ATP luminescence, 18 h | Potency, µM (series often up to 46.1 µM), for the others: at the highest dose activity change, negative = cytotoxicity, usual class: cytotoxic
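CellTiter-Glo luminescence gave cytotoxicity after 18 hours at 37 degrees C. The cells were HepG2 CAGA-GFP in 1% FBS DMEM, stimulated with 500 pg/mL TGF-beta after compound addition. %Activity was normalised to no-cell wells (complete cell-killing) and DMSO (no toxicity), and curves were fitted and classified.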
TGFb SMAD3 inh: TGF-b pathway inhibition. AID 588855. Potency, µM (series often up to 46.1 µM), for the others: at the highest dose activity, negative = inhibition, hits mostly inhibitors. 410,000 tested, 1.2% active. HepG2 CAGA-GFP TGF-b/SMAD3 reporter, GFP fluorescence, 18 h; TGF-beta stimulated, 500 pg/mL final; also: % is scaled to controls: 0 for no effect and ±100 for the full control effect; nearly all actives have a fitted effect of over 65% in size
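HEPG2 CAGA-GFP, 1000 cells/well; 2 h settle, 37 C; cpd via pin tool; TGF-b 500 pg/mL final; 18 h, 37 C; GFP imaging ex488/em500-530; %Activity normalised to -TGF-b and +DMSO controls; CRC fit, curve class.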
ATXN2 expr inh: reduces ATXN2 reporter expression in HEK-293 cells | HEK-293 ATXN2-luciferase reporter, luminescence, 24 h | Potency, µM (doses to about 57 µM), for inactives: at the highest dose activity change, negative = inhibition, most hits filed as inhibitors | 360,000 tested, 0.72% active; also: % is scaled to controls: 0 for no effect and ±100 for the full control effect; nearly all actives have a fitted effect of over 55% in size
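qHTS (up to 57 uM final) was run with 24 h compound exposure of reporter cells at 37 °C. Each well was multiplexed: SteadyGlo luminescence measured ATXN2-luciferase expression after a fluorogenic Gly-Phe-AFC viability readout (25 uM final).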
TGFb CAGA inh: TGF-b pathway inhibition, cherry-pick retest | shares compounds with TGFb SMAD3 inh | HepG2 CAGA-GFP TGF-b reporter, GFP fluorescence, 18 h; cells stimulated with TGF-beta, 500 pg/mL | Potency, µM (top dose mostly 46.1 µM), inactives show at the top dose activity, negative = inhibition, hits mostly inhibitors | 1,600 tested, 63% active | AID 720534; also: % is scaled to controls: 0 for no effect and ±100 for the full control effect; nearly all actives have a fitted effect of over 65% in size
HepG2 tox-2: counter-screen for TGF-b inhibitors: cytotoxicity in HepG2 cells; shares compounds with TGFb SMAD3 inh; HepG2 CAGA-GFP viability, ATP luminescence, 18 h; cells stimulated with TGF-beta, 500 pg/mL; Potency, µM (series often up to 46.1 µM), for inactives: top-dose activity, negative = cytotoxicity, actives largely listed as inhibitors; 1,600 tested, 27% active; also: % is scaled to controls: 0 for no effect and ±100 for the full control effect; nearly all actives have a fitted effect of over 70% in size
TGFb CCL64 inh: orthogonal confirmation of TGF-b inhibitors in CCL64 cells | shares compounds with TGFb SMAD3 inh | CCL64 CAGA-GFP reporter, TGF-b stimulated, GFP fluorescence, 18 h | Potency, µM (highest dose often 46.1 µM), inactives show top-dose activity, negative = inhibition, hits mostly inhibitors | 1,600 tested, 41% active; also: nearly all actives have a fitted effect of over 65% in size
TGFb COP inh: blocks TGF-b signaling in HepG2 COP reporter | 1,600 tested, 3% active | HepG2 COP-GFP TGF-b reporter, GFP fluorescence, 18 h; cells stimulated by added recombinant TGF-beta | shares compounds with TGFb SMAD3 inh | Potency, µM (doses to about 46.1 µM), without a hit: top-dose activity, negative = inhibition, actives largely listed as inhibitors; also: nearly all actives have a fitted effect of over 70% in size
* = called active by the depositor. This is a sample that favours compounds with a hit; in the whole collection about 17% have one here. Calls follow the shape of the dose curve; as a rule, active = well fitted curve in the direction sought with a large enough effect; inconclusive = small, poorly fitted or top-dose-only effect, or another doubt; inactive = no such curve, though single readings can be large; an effect the other way counts as inactive or inconclusive. Potency is read from the fitted curve at half-maximal effect.

What do the screens show for `Cc1noc(C)c1COc1ccccc1C(=O)NNC(=O)c1ccccc1F`?
DT40 TDP1 CPT: -6.7%; ATXN viability: inactive; DT40 TDP1 no CPT: 3.3%; HepG2 tox-1: 2.2%; TGFb SMAD3 inh: -25.0%; ATXN2 expr inh: -0.5%

Results for OCCCn1c(C(CO)Nc2nc(-c3ccc(Cl)cc3)cs2)nc2ccccc21 (stereo unspecified) ?
DT40 TDP1 CPT: inconclusive; ATXN viability: inactive; DT40 TDP1 no CPT: 16.4µM*; HepG2 tox-1: -28.9%; TGFb SMAD3 inh: 17.8µM*; ATXN2 expr inh: -29.8%; TGFb CAGA inh: 14.6µM*; HepG2 tox-2: -28.6%; TGFb CCL64 inh: inconclusive; TGFb COP inh: 10.1%

What do the screens show for `CCC1(c2ccccc2)NC(=O)N(CC(=O)N2CCN(S(=O)(=O)c3ccccc3)CC2)C1=O` (stereo unspecified)?
DT40 TDP1 CPT: -15.3%; ATXN viability: inactive; DT40 TDP1 no CPT: -9.2%; HepG2 tox-1: -2.0%; TGFb SMAD3 inh: 1.2%; ATXN2 expr inh: 19.5%

How did Cn1c(=O)c2c(ncn2CC(=O)N2CCCc3ccccc32)n(C)c1=O do in these assays?
DT40 TDP1 CPT: -9.1%; ATXN viability: inactive; DT40 TDP1 no CPT: -4.2%; HepG2 tox-1: 13.4%; TGFb SMAD3 inh: 18.5%; ATXN2 expr inh: 4.2%

What do the screens show for `COc1ccc(-c2ccc(C(=O)Nc3cccc(NS(C)(=O)=O)c3)c3occc23)c(C)c1`?
DT40 TDP1 CPT: 16.4µM*; ATXN viability: inconclusive; DT40 TDP1 no CPT: inconclusive; HepG2 tox-1: -20.9%; TGFb SMAD3 inh: 15.8µM*; ATXN2 expr inh: inconclusive; TGFb CAGA inh: 10.3µM*; HepG2 tox-2: inconclusive; TGFb CCL64 inh: 23.1µM*; TGFb COP inh: 34.7%

How did O=C(COC(=O)CCc1nc2ccccc2c(=O)[nH]1)Nc1ccccc1OC(F)F do in these assays?
DT40 TDP1 CPT: 2.9%; ATXN viability: inactive; DT40 TDP1 no CPT: 18.2%; HepG2 tox-1: -4.2%; TGFb SMAD3 inh: -4.5%; ATXN2 expr inh: -1.3%

How did COc1ccc(NC(=O)CSc2ccccc2)cc1S(=O)(=O)N1CCOCC1 do in these assays?
DT40 TDP1 CPT: -1.5%; ATXN viability: inactive; DT40 TDP1 no CPT: -9.4%; HepG2 tox-1: -13.7%; TGFb SMAD3 inh: 11.2%; ATXN2 expr inh: -6.7%
